From PubChem BioAssay AID2551 (National Center for Advancing Translational Sciences (NCATS), 2010) come the findings set out here.

About 17,000 (5.5%) of roughly 310,000 compounds were called active. Inconclusive results (about 11%) are left out. Calls come from the whole dose curve; as a rule, active = well fitted inhibition curve with a large enough effect; inconclusive = small, poorly fitted or top-dose-only effect, or effect the other way; inactive = no such curve, though single readings can be large or run the other way. For the sample, actives were picked, then their nearest neighbours and some compounds at random.
% is set by controls: 0 for no effect and ±100 for the full control effect; potency is the fitted concentration of half-maximal effect.

Nuclear receptor ROR-gamma (Mus musculus), sequence (P51450 whole entry, looked up, the tested form may be a part): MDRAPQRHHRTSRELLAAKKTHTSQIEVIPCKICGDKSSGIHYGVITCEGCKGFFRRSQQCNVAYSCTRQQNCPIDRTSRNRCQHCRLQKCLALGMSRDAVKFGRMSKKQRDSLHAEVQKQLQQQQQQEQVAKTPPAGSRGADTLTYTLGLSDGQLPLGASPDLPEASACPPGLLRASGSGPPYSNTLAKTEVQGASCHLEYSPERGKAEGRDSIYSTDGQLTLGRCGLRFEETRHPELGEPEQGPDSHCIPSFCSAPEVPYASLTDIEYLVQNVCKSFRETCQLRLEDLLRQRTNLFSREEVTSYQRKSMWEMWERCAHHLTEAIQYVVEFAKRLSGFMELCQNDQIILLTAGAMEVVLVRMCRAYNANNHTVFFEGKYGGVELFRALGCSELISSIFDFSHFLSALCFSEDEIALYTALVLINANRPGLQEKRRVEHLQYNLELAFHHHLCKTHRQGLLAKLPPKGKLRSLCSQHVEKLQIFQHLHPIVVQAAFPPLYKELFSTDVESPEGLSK

This assay addresses Nuclear receptor ROR-gamma (Mus musculus) (UniProt P51450). Put plainly: qHTS for inhibitors of ROR gamma transcriptional activity. Note: nearly all actives have a fitted effect of over 60% in size. The following applies: Drosophila S2 Gal4-RORgamma UAS-luciferase reporter, 20 h; series mostly up to 53.6 µM; activity change, negative = inhibition: at the top concentration. Summed up:
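Stable Schneider cell line, Gal4 DNA-binding domain fused to ROR gamma, UAS-luciferase. Cmpd 1 hr RT → CuSO4 700 uM final → 20 hr RT → luciferase reagent 10 min → luminescence.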
Regarding `Cc1sc2ncn(CC(=O)NCCCC(=O)N(C)Cc3ccccc3)c(=O)c2c1C`, the “activity change, negative = inhibition” value was 33.8% (inactive).
Take `COCCNC(=O)CSc1nc2sccc2c(=O)n1-c1ccccc1`: the “activity change, negative = inhibition” value was 35.1% (inactive).
For the compound `COc1ccc(Cn2c(=S)[nH]c3cc(C(=O)N4CCCCC4)ccc3c2=O)cc1`, the Potency is 8.91 µM (active).
For `COc1ccc(CCNC(=O)CCc2cn(C)c3ccccc23)c(OC)c1`, the “activity change, negative = inhibition” value was -12.4% (inactive).
As for `Cc1c(Cl)cccc1NC(=S)NCc1ccc2c(c1)OCO2`, the Potency is 7.08 µM (active).
`Cc1ccc(SCc2c(C(=O)N/N=C/c3cccnc3)nnn2-c2nonc2N)cc1`: the “activity change, negative = inhibition” value was 27.5% (inactive).
As to `CCCN1C2CCCC1CC(NC(=O)NC13CC4CC(CC(C4)C1)C3)C2` (centres undefined), the “activity change, negative = inhibition” value was -25.4% (inactive).
For the compound `COc1cccc(OC)c1C(=O)Nc1c(C(=O)N2CCN(c3ccccn3)CC2)oc2ccccc12`, the “activity change, negative = inhibition” value was 26.4% (inactive).
Same read-out and setting: to `COc1cccc(CSc2nc3nc(C)cc(C)n3n2)c1` belongs 1.6% (inactive).
`COc1cccc(NC(=O)CSc2nnc(Cc3ccc(OC)c(OC)c3)o2)c1`: the “activity change, negative = inhibition” value was -8.74% (inactive).
For the compound `O=C(O)c1ccc(S(=O)(=O)N2CCC(Cc3ccccc3)CC2)cc1`, the “activity change, negative = inhibition” value was -17.6% (inactive).
With `CC(C)CN(Cc1c(O)ccc2c(=O)c(-c3ccccc3)coc12)CC(C)C`, the activity change, negative = inhibition was 27% [at 1.91 µM] (inactive).
The same measure, in the same setting: to `COc1ccc(CN(C)C(=O)Cc2c[nH]c3ccccc23)c(OC)c1OC` belongs 41% (inactive).
On to `Cc1ccc(N2C(=O)C3C4C=CC(CC4)C3C2=O)cc1Br` (centres undefined), for which the “activity change, negative = inhibition” value is -11.5% (inactive).
Take `COc1ccccc1/C=C1\SC(=O)N(CCC(=O)N(C)C2CCS(=O)(=O)C2)C1=O` (centres undefined): the “activity change, negative = inhibition” value is -41.4% (inactive).
On the same count and under the same terms, to `O=C(CSCc1ccccc1Cl)NNC(=O)c1ccccc1` belongs 8.21% (inactive); to `CC(C)(C)OC(=O)N1CCC(C(=O)NNC(=O)c2ccc(Cl)cc2Cl)CC1`, -7.57% (inactive); to `COc1cccc(/C=C2\Sc3ccc(C(=O)NCC4CCCO4)cc3N(C)C2=O)c1` (centres undefined), 7.44% (inactive).
On the same count and under the same terms, the figure for `O=C(CN1CCN(c2ccc(Cl)cc2)CC1)c1ccccc1` is 0.492% (inactive).
Turning to `CC/C(=N\NC(=S)NC(C)C)c1ccc(OC(F)F)cc1`, the Potency was 0.562 µM (active).
As to `c1ccc(-c2nnc3n2NC(c2ccc4c(c2)OCO4)S3)cc1` (centres undefined), the Potency was 7.94 µM (active).
Still for that read-out and setting: to `c1ccc2cc3c(NCCN4CCOCC4)ccnc3cc2c1` belongs 11.2 µM (active).
For the compound `COc1ccc(CN2CCN(C(=O)CCC(=O)Nc3nnc(C(C)C)s3)CC2)cc1F`, the “activity change, negative = inhibition” value was 21.6% (inactive).
`CSc1ccc(NC(=O)/C=C/C(=O)O)cc1`: the Potency was 0.0794 µM (active).
Turning to `COc1ccc(N(CC(=O)Nc2cccc3ccccc23)S(C)(=O)=O)c(OC)c1`, the “activity change, negative = inhibition” value is 9.57% (inactive).
`Cc1cc(-c2nnc(SCC(=O)Nc3ccc(S(N)(=O)=O)cc3)n2N)n[nH]1`: the “activity change, negative = inhibition” value is -28.9% (inactive).
As to `COc1cc(CCC(=O)N2CCN(c3ccccc3Cl)CC2)cc(OC)c1OC`, the “activity change, negative = inhibition” value is 19% (inactive).
For the compound `NS(=O)(=O)c1ccc(CNC(=O)c2cccc(Oc3ccccc3)c2)cc1`, the “activity change, negative = inhibition” value was -1.73% (inactive).
With `COc1ccccc1N1CCN(/N=C/c2ccc(O)cc2O)CC1`, the activity change, negative = inhibition was -15.8% [at 1.91 µM] (inactive).
Consider `COc1ccc(/C=C(/NC(=O)c2ccc(C)cc2)c2nc3ccccc3[nH]2)cc1OC`, for which the “activity change, negative = inhibition” value was 16.7% (inactive).
For `COc1ccc(C(=O)N/N=C(\C)CC(=O)Nc2ccc(Cl)cn2)cc1`, the Potency is 5.01 µM (active).
With `COC(=O)c1ccc(C(=O)OC)c(NC(=S)N2CCN(c3cc(Cl)ccc3C)CC2)c1`, the “activity change, negative = inhibition” value was -19.9% (inactive).
Consider `COc1ccc(-c2cn(-c3ccc(C)cc3)c(=O)n2CC(=O)Nc2ccc(OC)c(OC)c2)cc1`, for which the “activity change, negative = inhibition” value is 51% (inactive).
Consider `Cc1ccccc1-n1c(C)cc(/C=N/NC(=O)c2ccc(CN3CCOCC3)cc2)c1C`, for which the Potency is 10 µM (active).
Regarding `O=C(O)c1cccc(S(=O)(=O)Nc2ccc(O)cc2Sc2nc3ccccc3s2)c1`, the Potency was 10 µM (active).
With `O=C(Cc1ccc(F)cc1)N/N=C/c1ccc2c(c1)OCO2`, the “activity change, negative = inhibition” value is -4.2% (inactive).
On to `Cc1ccc(C(=O)Cn2cccn2)cc1`, for which the “activity change, negative = inhibition” value was 0.557% (inactive).
As for `Cc1nc(S(=O)(=O)c2ccc(Br)cc2)nc2c1CCC2`, the “activity change, negative = inhibition” value is -1.07% (inactive).
Regarding `CCOC(=O)CSc1nnc(CNc2nc(-c3ccccc3)cs2)n1C`, the “activity change, negative = inhibition” value is 6.34% (inactive).
Take `O=C(Nc1cccnc1)c1cc(Cl)ccc1Cl`: the “activity change, negative = inhibition” value was -7.73% (inactive).
Consider `O=C(Nc1cc2ccccc2oc1=O)C1CCCCC1`, for which the “activity change, negative = inhibition” value is 14.7% (inactive).
On the same count and under the same terms, the figure for `O=C(O)c1ccc(/C=N/Nc2nc(N3CCCCC3)nc(N3CCCCC3)n2)cc1` is -42.2% (inactive); for `COc1ccccc1N1CCN(C(=O)c2cc(=O)c3cc(C)cc(C)c3o2)CC1` it is -7% (inactive).
As for `CCN(CC)CCN1C(=O)C2C(C(=O)Nc3ccc(Br)cc3)C3C=CC2(O3)C1C(=O)NC1CCCCC1` (centres undefined), the “activity change, negative = inhibition” value was 3.48% (inactive).
Regarding `Cc1cc(C)nc(NNC2=CC(=O)CC(C)(C)C2)n1`, the Potency was 17.8 µM (active).
As to `O=C(O)c1ccc(/C=N/NC(=S)NCc2ccccc2)cc1`, the “activity change, negative = inhibition” value was -12% (inactive).
The same measure, in the same setting: to `C=CCNC(=S)N/N=C/c1ccc(C)s1` belongs -12.6% (inactive).
`COc1ccc(C(=O)CCc2ccccc2O)c(OC)c1`: the activity change, negative = inhibition was 3.95% [at 1.91 µM] (inactive).
For `Cc1cc(Nc2ccc(Cl)cc2)nc(N2CCOCC2)n1`, the “activity change, negative = inhibition” value was 8.8% (inactive).
As for `Cc1cc(C)n(-c2c(F)c(F)c(COC(=O)c3ccccc3)c(F)c2F)n1`, the “activity change, negative = inhibition” value was 22% (inactive).
Take `CC(CNC(=O)c1ccc(Br)o1)NC(=O)c1ccc(Br)o1` (centres undefined): the “activity change, negative = inhibition” value is -15% (inactive).
Consider `COc1cc(OC)cc(C(=O)Nc2nnc(SCC(=O)NCC3CCCO3)s2)c1` (centres undefined), for which the “activity change, negative = inhibition” value was 4% (inactive).
As for `FC(F)(F)c1cccc(N/N=C/c2ccccc2)c1`, the “activity change, negative = inhibition” value is 31.7% (inactive).
Regarding `Brc1ccc(-c2csc(N/N=C/c3ccc4c(c3)OCO4)n2)cc1`, the Potency was 10 µM (active).
